Data on 36 compounds can be found in PubChem BioAssay (Tox21).

Several values for one entry are separate records, joined by “and”; a condition that tells them apart may be missing. Identical values can stand only once. Results filed as inconclusive are left out. A call without a number means that no potency is given here. Unmarked numbers belong to inactive results. Activity calls are given as the source filed them. Calls follow the shape of the dose curve; as a rule, active = well fitted curve in the direction sought with a large enough effect in the repeat runs; inconclusive = weak or mixed curves; inactive = no such curve, though single readings can be large; an effect the other way counts as inactive or inconclusive.
Also: nearly all actives have a fitted effect of over 50% in size.
Potency is read from the fitted curve at half-maximal effect.

Sequence of Voltage-gated inwardly rectifying potassium channel KCNH2 (Homo sapiens) (Q12809 whole entry, looked up): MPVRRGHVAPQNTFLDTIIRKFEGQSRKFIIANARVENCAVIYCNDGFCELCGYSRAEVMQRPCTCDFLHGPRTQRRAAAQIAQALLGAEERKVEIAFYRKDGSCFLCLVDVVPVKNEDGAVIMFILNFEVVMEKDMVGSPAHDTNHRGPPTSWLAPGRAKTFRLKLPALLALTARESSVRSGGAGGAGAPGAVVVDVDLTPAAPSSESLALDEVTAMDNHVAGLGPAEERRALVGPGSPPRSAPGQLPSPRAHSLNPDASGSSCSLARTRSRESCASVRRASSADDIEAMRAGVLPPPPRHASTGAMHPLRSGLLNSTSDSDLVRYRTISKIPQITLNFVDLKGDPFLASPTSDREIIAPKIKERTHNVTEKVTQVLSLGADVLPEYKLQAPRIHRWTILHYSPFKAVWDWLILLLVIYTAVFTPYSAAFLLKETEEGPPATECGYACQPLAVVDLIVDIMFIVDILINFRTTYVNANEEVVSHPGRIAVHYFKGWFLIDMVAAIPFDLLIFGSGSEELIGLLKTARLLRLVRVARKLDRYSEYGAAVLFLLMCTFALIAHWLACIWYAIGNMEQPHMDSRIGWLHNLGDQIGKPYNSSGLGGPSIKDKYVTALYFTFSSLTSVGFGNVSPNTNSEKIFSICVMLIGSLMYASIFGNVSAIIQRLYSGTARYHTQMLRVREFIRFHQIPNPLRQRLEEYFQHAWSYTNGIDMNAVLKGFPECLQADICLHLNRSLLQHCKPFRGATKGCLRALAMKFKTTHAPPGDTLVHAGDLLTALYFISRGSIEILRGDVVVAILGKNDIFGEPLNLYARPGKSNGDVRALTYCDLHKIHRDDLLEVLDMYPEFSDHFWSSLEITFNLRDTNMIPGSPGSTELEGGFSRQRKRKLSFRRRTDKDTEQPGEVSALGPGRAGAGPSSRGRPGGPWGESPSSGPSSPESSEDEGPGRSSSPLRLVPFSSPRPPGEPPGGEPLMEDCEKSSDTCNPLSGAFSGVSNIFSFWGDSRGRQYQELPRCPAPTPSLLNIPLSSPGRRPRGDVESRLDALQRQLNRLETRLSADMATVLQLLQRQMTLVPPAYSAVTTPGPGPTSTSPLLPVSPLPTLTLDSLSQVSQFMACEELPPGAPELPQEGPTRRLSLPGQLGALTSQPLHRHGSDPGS

One test concerns the target Voltage-gated inwardly rectifying potassium channel KCNH2 (Homo sapiens) (UniProt Q12809). The test can be described thus: Human Ether-a-go-go-Related Gene (hERG) channel small molecule antagonists: fluorescence cell-based qHTS assay (AID 1671200).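 As to activity change, negative = inhibition: hERG-expressing U2OS cells given a thallium stimulus after FluxOR II dye loading.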 Particulars: hERG-U2OS cells, FluxOR thallium flux fluorescence; series mostly up to 76.8 µM. The gist of the method: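 U2OS cells expressing the channel were plated at 1000 cells/well, incubated overnight at 37 C, then loaded with FluxOR II thallium-sensitive dye for 1 h at room temperature in the dark, with a further 10 min at room temperature before stimulation.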
(The hERG channel carries a current that helps repolarise heart muscle cells.)
Take `Cc1cc(C)c(C2=C(OC(=O)CC(C)(C)C)C3(CCCC3)OC2=O)c(C)c1`: the Potency result is “inactive”. For `Brc1c(Br)c(Br)c(Oc2c(Br)c(Br)c(Br)c(Br)c2Br)c(Br)c1Br`, the activity change, negative = inhibition was -0.0422% [at 15.8 µM]. Regarding `CCCCOP(=O)(CCCC)OCCCC`, the Potency result is “inactive”. As to `C[C@@H](Oc1ccc(Cl)cc1Cl)C(=O)O`, the Potency entry is “inactive”. Take `CC[C@H](C)[C@H]1O[C@]2(C=C[C@@H]1C)C[C@@H]1C[C@@H](C/C=C(\C)[C@@H](O[C@H]3C[C@H](OC)[C@@H](O[C@H]4C[C@H](OC)[C@@H](O)[C@H](C)O4)[C@H](C)O3)[C@@H](C)/C=C/C=C3\CO[C@@H]4[C@H](O)C(C)=C[C@@H](C(=O)O1)[C@]34O)O2`: the Potency entry is “inactive”. `[CH3][Hg][Cl]`: the Potency is 24.5 µM (active).

With `ClCCN1CCOCC1`, the Potency result is “inactive”. For `Cc1cc(C(C)(C)c2cc(C)c(O)c(C)c2)cc(C)c1O`, the Potency entry is “inactive”. Turning to `C=CC(=O)OCCCCOC(=O)C=C`, the Potency entry was “inactive”. As for `O=[N+]([O-])c1cc(Cl)ccc1Cl`, the Potency result was “inactive”. Same read-out and setting: then `ClC1=C(Cl)[C@]2(Cl)[C@@H]3[C@@H](Cl)[C@@H](Cl)C[C@@H]3[C@@]1(Cl)C2(Cl)Cl`, with “inactive”; and `C=CC(=O)OCC(COC(=O)C=C)(COC(=O)C=C)COC(=O)C=C`, with “inactive”; and `Oc1ccc(C(c2ccc(O)cc2)(C(F)(F)F)C(F)(F)F)cc1`, with 43.4 µM (active). For the compound `CC1(C)C(/C=C(\Cl)C(F)(F)F)C1C(=O)OC(C#N)c1cccc(Oc2ccccc2)c1` (centres undefined), the Potency entry was “inactive”.

Take `Nc1ccc([N+](=O)[O-])cc1Cl`: the Potency result was “inactive”. As for `Cc1cc(N=Nc2ccccc2C)ccc1N`, the Potency entry was “inactive”.

In the case of `CC(=O)c1cc(C(C)(C)C)cc2c1CCC2(C)C`, the Potency result is “inactive”. In the case of `CCOP(=S)(OCC)SCS(=O)(=O)CC`, the Potency result was “inactive”.

Take `Cc1ccc(CCl)cc1`: the Potency result is “inactive”. The same measure, in the same setting: then `O=[N+]([O-])c1c2ccccc2cc2ccccc12`, with “inactive”; and `Oc1c(Cl)c(Cl)cc(Cl)c1Cl`, with “inactive”; and `BrCC(Br)c1ccccc1` (centres undefined), with “inactive”. Consider `C[C@@H]1O[C@@H](O[C@@H]2C=C3CC[C@@H]4[C@H](CC[C@]5(C)[C@@H](c6ccc(=O)oc6)CC[C@]45O)[C@@]3(C)CC2)[C@H](O)[C@H](O)[C@H]1O`, for which the Potency entry was “inactive”.

Take `CC(O)C#N` (centres undefined): the Potency entry is “inactive”.

Take `N#CC(Cl)Cl`: the Potency entry was “inactive”. For the compound `COc1cc(C=O)cc2c1[C@H](COC(N)=O)[C@]1(OC(C)=O)ON2C[C@H]2[C@@H]1N2C(C)=O`, the Potency result is “inactive”. For the compound `O=C(CCl)Nc1ccccc1`, the Potency result was “inactive”.

Consider `CC(=[OH+])/C=C(/C)[O-].CC(=[OH+])/C=C(\C)[O-].CC(=[OH+])/C=C(\C)[O-].[Fe]`, for which the Potency entry was “inactive”.

Consider `ClC(Cl)=C(c1ccc(Cl)cc1)c1ccc(Cl)cc1`, for which the Potency was 39.9 µM (active) and 49 µM (active). For `NNC(=O)c1ccccc1`, the Potency result was “inactive”. Regarding `Nc1ccc(Cc2ccc(N)c(Cl)c2)cc1Cl`, the Potency result is “inactive”.

In another test the target is Cytochrome P450 3A4 (Homo sapiens) (UniProt P08684). Kind of test: Cytochrome P450 Family 3 Subfamily A Member 4 (CYP3A4) small molecule antagonists: luciferase reporter qHTS assay (AID 1671201). As to conditions: P450-Glo CYP3A4 enzyme, luciferin luminescence, 1 h; series mostly up to 115 µM. The gist of the method: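 P450-Glo CYP3A4 system with proluciferin substrate; compounds preincubated 10 min RT with enzyme-substrate mix, then NADPH regeneration added for 1 h RT. Detection reagent 20 min, luminescence read as relative luminescence units.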
Sequence of Cytochrome P450 3A4 (Homo sapiens) (P08684 whole entry, looked up): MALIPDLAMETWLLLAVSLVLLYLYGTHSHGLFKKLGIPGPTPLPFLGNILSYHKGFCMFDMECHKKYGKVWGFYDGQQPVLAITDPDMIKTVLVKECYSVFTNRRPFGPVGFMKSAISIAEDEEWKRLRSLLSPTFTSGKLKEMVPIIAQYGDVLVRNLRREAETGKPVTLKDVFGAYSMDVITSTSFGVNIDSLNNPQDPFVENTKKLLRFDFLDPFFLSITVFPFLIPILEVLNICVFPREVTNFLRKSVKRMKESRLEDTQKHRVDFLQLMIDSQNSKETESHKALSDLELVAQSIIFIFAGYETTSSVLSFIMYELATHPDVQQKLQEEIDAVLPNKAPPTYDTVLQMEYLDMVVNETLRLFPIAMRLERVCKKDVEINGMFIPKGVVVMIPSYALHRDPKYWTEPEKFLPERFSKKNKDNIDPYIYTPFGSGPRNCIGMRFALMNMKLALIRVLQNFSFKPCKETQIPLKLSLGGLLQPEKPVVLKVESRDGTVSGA
For `Cc1cc(C)c(C2=C(OC(=O)CC(C)(C)C)C3(CCCC3)OC2=O)c(C)c1`, the Potency is 37.3 µM (active). As to `Cn1cc(C2=C(c3cn(C4CCN(Cc5ccccn5)CC4)c4ccccc34)C(=O)NC2=O)c2ccccc21`, the Potency entry is “inactive”. `C[C@@H](Oc1ccc(Cl)cc1Cl)C(=O)O`: the Potency result is “inactive”.

In the case of `C[CH2][Hg][N]1C(=O)C2C(C1=O)C1(Cl)C(Cl)=C(Cl)C2(Cl)C1(Cl)Cl` (centres undefined), the Potency is 13.5 µM (active). `CC[C@H](C)[C@H]1O[C@]2(C=C[C@@H]1C)C[C@@H]1C[C@@H](C/C=C(\C)[C@@H](O[C@H]3C[C@H](OC)[C@@H](O[C@H]4C[C@H](OC)[C@@H](O)[C@H](C)O4)[C@H](C)O3)[C@@H](C)/C=C/C=C3\CO[C@@H]4[C@H](O)C(C)=C[C@@H](C(=O)O1)[C@]34O)O2`: the Potency was 9.39 µM (active). With `[CH3][Hg][Cl]`, the Potency is 39.8 µM (active). As for `ClCCN1CCOCC1`, the Potency result is “inactive”.

Turning to `Cc1cc(C(C)(C)c2cc(C)c(O)c(C)c2)cc(C)c1O`, the Potency is 2.73 µM (active). The same measure, in the same setting: then `C=CC(=O)OCCCCOC(=O)C=C`, with “inactive”; and `ClC1=C(Cl)[C@]2(Cl)[C@@H]3[C@@H](Cl)[C@@H](Cl)C[C@@H]3[C@@]1(Cl)C2(Cl)Cl`, with “inactive”; and `C=CC(=O)OCC(COC(=O)C=C)(COC(=O)C=C)COC(=O)C=C`, with 1.26 µM (active).

In the case of `Oc1ccc(C(c2ccc(O)cc2)(C(F)(F)F)C(F)(F)F)cc1`, the Potency is 35.4 µM (active) and 35.6 µM (active). On the same count and under the same terms, the value for `Clc1ccc(C(c2ccccc2Cl)C(Cl)(Cl)Cl)cc1` (centres undefined) was “inactive”; that for `CC1(C)C(/C=C(\Cl)C(F)(F)F)C1C(=O)OC(C#N)c1cccc(Oc2ccccc2)c1` (centres undefined) was “inactive”; that for `Nc1ccc([N+](=O)[O-])cc1Cl` was “inactive”. As for `CCOP(=S)(OCC)SCS(=O)(=O)CC`, the Potency is 7.96 µM (active). The same measure, in the same setting: then `Cc1ccc(CCl)cc1`, with “inactive”; and `Oc1c(Cl)c(Cl)cc(Cl)c1Cl`, with “inactive”.

`CCCN(CCC)CCc1c[nH]c2ccccc12`: the Potency result is “inactive”. For `BrCC(Br)c1ccccc1` (centres undefined), the Potency entry was “inactive”. Turning to `C[C@@H]1O[C@@H](O[C@@H]2C=C3CC[C@@H]4[C@H](CC[C@]5(C)[C@@H](c6ccc(=O)oc6)CC[C@]45O)[C@@]3(C)CC2)[C@H](O)[C@H](O)[C@H]1O`, the Potency result was “inactive”.

For the compound `CC(O)C#N` (centres undefined), the Potency result is “inactive”.

As for `N#CC(Cl)Cl`, the Potency entry is “inactive”.

In the case of `COc1cc(C=O)cc2c1[C@H](COC(N)=O)[C@]1(OC(C)=O)ON2C[C@H]2[C@@H]1N2C(C)=O`, the Potency entry was “inactive”. Turning to `O=C(CCl)Nc1ccccc1`, the Potency entry was “inactive”. As for `Oc1cc(Cl)c(Cl)c(Cl)c1`, the Potency was 53.5 µM (active). For `CC(=[OH+])/C=C(/C)[O-].CC(=[OH+])/C=C(\C)[O-].CC(=[OH+])/C=C(\C)[O-].[Fe]`, the Potency entry was “inactive”. In the case of `ClC(Cl)=C(c1ccc(Cl)cc1)c1ccc(Cl)cc1`, the Potency entry is “inactive”.
